# Structures can show the parent of a compound that is named as a salt.
# Tests used:
# Test in all cases: Euclidean distance of Cell Painting phenotypic profile (signed KS, 77 features) to DMSO centroid (dimensionless distance); 5 or 10 uM (library dependent); higher = stronger phenotypic change vs DMSO (phenoactivity)
# Conditions in all cases: 48 h
# 786-O = tested on: 786-O
# Method in brief: (§1)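 Stained cells were imaged confocally at 20X with 9 fields per well, after 48 h of exposure to library compounds at 10 or 5 uM (set by library; 0.1% DMSO final). The cells were five cancer lines and a healthy fibroblast line. From the images, Harmony extracted 77 features, each expressed as a signed Kolmogorov-Smirnov statistic relative to same-plate vehicle wells. Phenoactivity is measured as Euclidean distance to the median vehicle profile, using plate-position-corrected, correlation-weighted profiles averaged across replicates at the top dose.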
# A549 = tested on: A549
# Method in brief: as §1
# DU145 = tested on: DU145
# Method in brief: as §1
# FB = tested on: FB
# Method in brief: as §1
# HEPG2 = tested on: HEPG2
# Method in brief: as §1
# OVCAR4 = tested on: OVCAR4
# Method in brief: as §1
compound,measurement,setting,value
CNCC(=O)O [Sarcosine],Euclidean distance,786-O,1.77
same,Euclidean distance,A549,0.92
same,Euclidean distance,DU145,1.05
same,Euclidean distance,FB,1.13
same,Euclidean distance,HEPG2,0.831
same,Euclidean distance,OVCAR4,1.75
Cc1cc(-c2ccc(CC(=O)Nc3ccc(-c4cccnc4)cc3)cc2)ccn1,Euclidean distance,786-O,1.31
same,Euclidean distance,A549,1.03
same,Euclidean distance,DU145,0.823
same,Euclidean distance,FB,1.02
same,Euclidean distance,HEPG2,0.787
same,Euclidean distance,OVCAR4,1.36
CCCN1CCCC[C@H]1C(=O)Nc1c(C)cccc1C [Ropivacaine],Euclidean distance,786-O,1.19
same,Euclidean distance,A549,1.64
same,Euclidean distance,DU145,0.902
same,Euclidean distance,FB,1.93
same,Euclidean distance,HEPG2,1.18
same,Euclidean distance,OVCAR4,1.31
NCCNc1ccc(NCCN)c2c1C(=O)c1ccncc1C2=O [Pixantrone Maleate],Euclidean distance,786-O,4.41
same,Euclidean distance,A549,3.32
same,Euclidean distance,DU145,3.46
same,Euclidean distance,FB,4.14
same,Euclidean distance,HEPG2,4.48
same,Euclidean distance,OVCAR4,3.49
Cc1c(Cl)cccc1Nc1ncccc1C(=O)O [Clonixin],Euclidean distance,786-O,0.846
same,Euclidean distance,A549,1.1
same,Euclidean distance,DU145,1.6
same,Euclidean distance,FB,1.11
same,Euclidean distance,HEPG2,0.606
same,Euclidean distance,OVCAR4,0.98
CC(C[N+](C)(C)C)OC(N)=O (centres undefined) [Bethanechol chloride],Euclidean distance,786-O,1.22
same,Euclidean distance,A549,0.995
same,Euclidean distance,DU145,0.866
same,Euclidean distance,FB,0.979
same,Euclidean distance,HEPG2,1.03
same,Euclidean distance,OVCAR4,0.949
COc1cc(N)c(Cl)cc1C(=O)NC1CCN(CCCOc2ccc(F)cc2)CC1OC (centres undefined) [Cisapride hydrate],Euclidean distance,786-O,0.963
same,Euclidean distance,A549,1.16
same,Euclidean distance,DU145,0.853
same,Euclidean distance,FB,1.23
same,Euclidean distance,HEPG2,0.401
same,Euclidean distance,OVCAR4,1.05
CC(C)OC(=O)OCOP(=O)(CO[C@H](C)Cn1cnc2c(N)ncnc21)OCOC(=O)OC(C)C [Tenofovir Disoproxil Fumarate],Euclidean distance,786-O,3.16
same,Euclidean distance,A549,2.92
same,Euclidean distance,DU145,1.88
same,Euclidean distance,FB,3.17
same,Euclidean distance,HEPG2,3.46
same,Euclidean distance,OVCAR4,2.99
O=C(OC(C(F)(F)F)C(F)(F)F)N1CCN(Cc2ccc(C(F)(F)F)cc2N2CCCC2)CC1,Euclidean distance,786-O,1.62
same,Euclidean distance,A549,1.13
same,Euclidean distance,DU145,0.875
same,Euclidean distance,FB,1.46
same,Euclidean distance,HEPG2,1.27
same,Euclidean distance,OVCAR4,1.66
NC[C@H]1O[C@H](O[C@H]2[C@H](O)[C@@H](O[C@H]3O[C@H](CO)[C@@H](O)[C@H](N)[C@H]3O)[C@H](N)C[C@@H]2N)[C@H](O)[C@@H](O)[C@@H]1O [Kanamycin sulfate],Euclidean distance,786-O,1.57
same,Euclidean distance,A549,0.801
same,Euclidean distance,DU145,1.16
same,Euclidean distance,FB,0.974
same,Euclidean distance,HEPG2,2.18
same,Euclidean distance,OVCAR4,1.35
Clc1ccc(C(Cn2ccnc2)OCc2ccsc2Cl)c(Cl)c1 (centres undefined) [Tioconazole],Euclidean distance,786-O,1.07
same,Euclidean distance,A549,0.786
same,Euclidean distance,DU145,2.41
same,Euclidean distance,FB,1.25
same,Euclidean distance,HEPG2,1.14
same,Euclidean distance,OVCAR4,1.44
CCCC(C(=O)OCCN(CC)CC)(c1ccccc1)c1ccccc1 [Proadifen HCl],Euclidean distance,786-O,1.14
same,Euclidean distance,A549,1.1
same,Euclidean distance,DU145,2.58
same,Euclidean distance,FB,1.59
same,Euclidean distance,HEPG2,1.89
same,Euclidean distance,OVCAR4,1.13
Nc1ccccc1NC(=O)c1ccc(CNc2nccc(-c3cccnc3)n2)cc1 [Mocetinostat (MGCD0103)],Euclidean distance,786-O,3.18
same,Euclidean distance,A549,3.33
same,Euclidean distance,DU145,2.95
same,Euclidean distance,FB,3.48
same,Euclidean distance,HEPG2,3.36
same,Euclidean distance,OVCAR4,3.38
Cc1ccc(S(=O)(=O)c2ccc([N+](=O)[O-])o2)cc1,Euclidean distance,786-O,6.48
same,Euclidean distance,A549,1.74
same,Euclidean distance,DU145,3.22
same,Euclidean distance,FB,5.11
same,Euclidean distance,HEPG2,1.81
same,Euclidean distance,OVCAR4,6.14
c1cnc(N2CCN(Cc3ccc4c(c3)OCO4)CC2)nc1 [Piribedil],Euclidean distance,786-O,1.19
same,Euclidean distance,A549,0.769
same,Euclidean distance,DU145,1.21
same,Euclidean distance,FB,1.05
same,Euclidean distance,HEPG2,0.645
same,Euclidean distance,OVCAR4,0.899
CN1C(=O)[C@@H](NC(=O)c2n[nH]c(Cc3ccccc3)n2)COc2ccccc21,Euclidean distance,786-O,0.778
same,Euclidean distance,A549,1.15
same,Euclidean distance,DU145,1.8
same,Euclidean distance,FB,1.02
same,Euclidean distance,HEPG2,0.727
same,Euclidean distance,OVCAR4,1.12
CCCCC(C)(O)C/C=C/[C@H]1[C@H](O)CC(=O)[C@@H]1CCCCCCC(=O)OC (mixture of isomers) [Misoprostol],Euclidean distance,786-O,1.2
same,Euclidean distance,A549,0.849
same,Euclidean distance,DU145,1.06
same,Euclidean distance,FB,1.07
same,Euclidean distance,HEPG2,0.553
same,Euclidean distance,OVCAR4,1.08
N[C@@H]1CONC1=O [D-Cycloserine],Euclidean distance,786-O,1.67
same,Euclidean distance,A549,1.18
same,Euclidean distance,DU145,1.43
same,Euclidean distance,FB,0.939
same,Euclidean distance,HEPG2,0.865
same,Euclidean distance,OVCAR4,0.96
Nc1nccc2c1ncn2C1C=C(CO)C(O)C1O (centres undefined) [3-Deazaneplanocin A (DZNeP)],Euclidean distance,786-O,2.28
same,Euclidean distance,A549,1.27
same,Euclidean distance,DU145,1.19
same,Euclidean distance,FB,2.71
same,Euclidean distance,HEPG2,1.23
same,Euclidean distance,OVCAR4,1.72
O=C(OC[C@H]1O[C@@H](OC(=O)c2cc(O)c(O)c(OC(=O)c3cc(O)c(O)c(O)c3)c2)[C@H](OC(=O)c2cc(O)c(O)c(OC(=O)c3cc(O)c(O)c(O)c3)c2)[C@@H](OC(=O)c2cc(O)c(O)c(OC(=O)c3cc(O)c(O)c(O)c3)c2)[C@@H]1OC(=O)c1cc(O)c(O)c(OC(=O)c2cc(O)c(O)c(O)c2)c1)c1cc(O)c(O)c(OC(=O)c2cc(O)c(O)c(O)c2)c1 [Tannic acid],Euclidean distance,786-O,0.956
same,Euclidean distance,A549,1.44
same,Euclidean distance,DU145,1.47
same,Euclidean distance,FB,1.45
same,Euclidean distance,HEPG2,1.43
same,Euclidean distance,OVCAR4,1.05
Cn1cc(C(=O)[C@@H]2CCc3[nH]cnc3C2)c2ccccc21 [Ramosetron Hydrochloride],Euclidean distance,786-O,1.07
same,Euclidean distance,A549,0.965
same,Euclidean distance,DU145,0.791
same,Euclidean distance,FB,1.34
same,Euclidean distance,HEPG2,0.731
same,Euclidean distance,OVCAR4,1.41
COc1cc(C(=O)NCc2ccc(OCCN(C)C)cc2)cc(OC)c1OC [Tribenzagan Hydrochloride],Euclidean distance,786-O,1.18
same,Euclidean distance,A549,1.99
same,Euclidean distance,DU145,1.05
same,Euclidean distance,FB,1.12
same,Euclidean distance,HEPG2,1.07
same,Euclidean distance,OVCAR4,1.09
CNC[C@@H](O)c1ccc(O)c(O)c1 [L-Adrenaline],Euclidean distance,786-O,1.4
same,Euclidean distance,A549,0.654
same,Euclidean distance,DU145,0.94
same,Euclidean distance,FB,1.3
same,Euclidean distance,HEPG2,0.928
same,Euclidean distance,OVCAR4,0.954
O=C(CCCCCCNC(=O)c1cnc(N(c2ccccc2)c2ccccc2)nc1)NO [Ricolinostat (ACY-1215)],Euclidean distance,786-O,1.87
same,Euclidean distance,A549,1.63
same,Euclidean distance,DU145,1.29
same,Euclidean distance,FB,3.31
same,Euclidean distance,HEPG2,2.26
same,Euclidean distance,OVCAR4,2.18
